Reference: PubChem BioAssay (EPA / NIEHS)
Activity calls are given as the source filed them. The calls were made as follows: active = hit-call score of the fitted dose curve at least 0.9, where 1 is the maximum; inactive = score below 0.9.

assay: ATG_Ets_CIS: Attagene CIS-FACTORIAL HepG2 Assay for human Erythroblast Transformation Specific (ETS) (AID 2282941); conditions: HepG2 ETS cis-reporter transcription, actives raise or lower the signal
Experimental: ATG_CIS is a cell-based, multiplexed-readout assay that uses HepG2, a human liver cell line, with measurements taken at 24 hours after chemical dosing in a 24-well plate.ATG_Ets_CIS is one of 52 assay component(s) measured or calculated from the ATG_CIS assay. It is designed to make measurements of mRNA induction, a form of inducible reporter, as detected with fluorescence intensity signals by Reverse transcription polymerase chain reaction (RT-PCR) and Capillary electrophoresis technology.Data from the assay component ATG_Ets_CIS was analyzed into 1 assay endpoint. This assay endpoint, ATG_Ets_CIS, was analyzed with bidirectional fitting relative to DMSO as the negative control and baseline of activity. Using a type of inducible reporter, measures of mRNA for gain or loss-of-signal activity can be used to understand the reporter gene at the transcription factor-level as they relate to the gene ETS1. Furthermore, this assay endpoint can be referred to as a primary readout, because this assay has produced multiple assay endpoints where this one serves a reporter gene function. To generalize the intended target to other relatable targets, this assay endpoint is annotated to the dna binding intended target family, where the subfamily is winged helix-turn-helix.
Human liver HepG2 cells are transiently transfected with multiple reporter transcription units (MRTUs) in 6-well plates using FuGene 6 reagent (Roche; 3 ml FuGene/1 mg DNA). The MRTU constructs are regulated by a cis-regulating element (promoter). […] A major difference between the CIS and TRANS system is that in CIS activities of endogenous TFs are measured, whereas the TRANS assay evaluates changes in activities of exogenous, chimeric NR-Gal4 proteins. […] At the end of 24 hour incubation, total RNA was isolated using TriZol reagent (Invitrogen). The isolated RNA is then reverse-transcribed using oligo(dT) primer and Mo-MLV reverse transcriptase (Invitrogen) with DNAse I (Ambion) treatment for 30 min. The one-tenth of the produced cDNA was amplified by PCR using Taq DNA polymerase (Invitrogen) and two reporter sequence-specific primers. The PCR products were fluorescently labeled by primer extension with 6-arboxyfluorescein (6-FAM) 5'-labeled reporter sequence-specific primer (2 min at 95 C, 20 s at 68 C and 10 min at 72 C) and these products were digested with 5U of HpaI (New England Biolabs) for 2h at 37 C. The fragments were purified using Qiaquick PCR columns (Qiagen), analyzed on an ABI 3130xL genetic analyzer (Applied Biosystems) with peak positions identified by using a set of X-rhodamine (ROX)-labeled MapMarker1000 molecular weight standards (BioVentures). The raw capillary electrophoresis data was processed using Attagraph software (Attagene).

Row | Structure (SMILES) | outcome | AC50
1 | CC=C(C)C(C)=O | inactive | –
2 | C=CC(C)(O)CC/C=C(\C)CC (stereo not given) | inactive | –
3 | O=C(O)c1cc(O)c2ccccc2c1O | – | 57.9 µM (active)
4 | N#Cc1ccc(C2CCCc3cncn32)cc1 (stereo not given) | inactive | –
5 | CCCCC/C=C\C/C=C\CCCCCCCC(=O)O | inactive | –
6 | O=C1CCCN1C1CCCCC1 | inactive | –
7 | CC(=O)c1ccccc1O | inactive | –
8 | CCC(C)C(=O)OC (stereo not given) | inactive | –
9 | CCN1CCCC1=O | inactive | –
10 | CCN(CC)c1cccc(C)c1 | inactive | –
11 | CC(C)(CO)COC(=O)C(C)(C)CO | inactive | –
12 | OCCCc1ccccc1 | inactive | –
13 | COC(Cc1ccccc1)OC | inactive | –
14 | CCCCCCCCCC[N+](C)(CCCCCCCCCC)CCC[Si](OC)(OC)OC | inactive | –
15 | CCOC(=O)c1ccc(C)cc1 | inactive | –
16 | CCC1(C)C(=O)N(Cl)C(=O)N1Cl (stereo not given) | inactive | –
17 | CC1=CC=C(C(C)C)CC1 | inactive | –
18 | Cc1c(C(=O)c2c[nH]n(C)c2=O)ccc(S(C)(=O)=O)c1C1=NOCC1 | inactive | –
19 | CC(=O)CCC1=C(C)CCCC1(C)C | inactive | –
20 | CCCCCC(=O)OCC | inactive | –

Row | Structure (SMILES) | outcome | AC50
21 | CCC1COC(=O)O1 (stereo not given) | inactive | –
22 | CCc1cccc(CC)c1 | inactive | –
23 | CO[Si](CCCS)(OC)OC | inactive | –
24 | CCOB(OCC)OCC | inactive | –
25 | CC(CCC(=O)O)(c1ccc(O)cc1)c1ccc(O)cc1 | inactive | –
26 | [Cl][Eu]([Cl])[Cl] | inactive | –
27 | Nc1ccnc(=O)[nH]1 | inactive | –
28 | CCc1occc(=O)c1O | inactive | –
29 | CC(C=O)c1ccccc1 (stereo not given) | inactive | –
30 | CCCCC1CCC(=O)O1 (stereo not given) | inactive | –
31 | Cc1cc(C)n(CO)n1 | inactive | –
32 | CCN1CN(CC)CN(CC)C1 | – | 175 µM (active)
33 | Nc1ccc(O)c([N+](=O)[O-])c1 | inactive | –
34 | c1ccc2sc(SSN3CCOCC3)nc2c1 | inactive | –
35 | COc1nccnc1CC(C)C | inactive | –
36 | COC(=O)C=Cc1ccccc1 | inactive | –
37 | c1ccc(Nc2cccc3ccccc23)cc1 | – | 33.4 µM (active)
38 | Oc1ccc(/C=C/c2cc(O)cc(O)c2)cc1 | – | 153 µM (active)
39 | CC(C)c1ccc(O)c(C(C)C)c1 | inactive | –
40 | CCCCCCCCC(CO)CCCCCC (stereo not given) | – | 173 µM (active)
